In PubChem BioAssay (NCATS):
Inconclusive results are not listed. A call without a number means that no potency is given here. Unmarked numbers belong to inactive results. Calls of active or inactive are those of the source. Unless noted, calls come from the whole dose curve.

Legend:
[1] = qHTS for Inhibitors of the Functional Ribonucleoprotein Complex (vRNP) of Lassa (LASV) Arenavirus: LASV Primary Screen - GLuc reporter signal (AID 1347082; calls by dose curve; tested in HEK293 reporter line; note: nearly all actives have a fitted effect of over 60% in size; for activity change, negative = inhibition: series mostly up to about 57 µM)
[2] = qHTS for Inhibitors of the Functional Ribonucleoprotein Complex (vRNP) of Lassa (LASV) Arenavirus: Viability assay - alamar blue signal for LASV Primary Screen (AID 1347083; calls by dose curve; tested in HEK293 reporter line; note: nearly all actives have a fitted effect of over 80% in size; for activity change, negative = reduced viability: series mostly up to about 57 µM)
[3] = qHTS for Inhibitors of the Functional Ribonucleoprotein Complex (vRNP) of Lymphocytic Choriomeningitis Arenaviruses (LCMV): Viability assay - alamar blue signal for LCMV Primary Screen (AID 1347085; calls by dose curve; tested in HEK293 reporter line; note: nearly all actives have a fitted effect of over 80% in size; for activity change, negative = lower viability: series mostly up to about 57 µM)
[4] = target: Nucleoprotein (Lymphocytic choriomeningitis virus (strain Armstrong)) (UniProt P09992); assay: qHTS for Inhibitors of the Functional Ribonucleoprotein Complex (vRNP) of Lymphocytic Choriomeningitis Arenaviruses (LCMV): LCMV Primary Screen - GLuc reporter signal (AID 1347086); note: nearly all actives have a fitted effect of over 70% in size; for activity change, negative = inhibition: series mostly up to about 57 µM
Potency is the fitted concentration of half-maximal effect.

Nucleoprotein (Lymphocytic choriomeningitis virus (strain Armstrong)), sequence (P09992 whole entry, looked up): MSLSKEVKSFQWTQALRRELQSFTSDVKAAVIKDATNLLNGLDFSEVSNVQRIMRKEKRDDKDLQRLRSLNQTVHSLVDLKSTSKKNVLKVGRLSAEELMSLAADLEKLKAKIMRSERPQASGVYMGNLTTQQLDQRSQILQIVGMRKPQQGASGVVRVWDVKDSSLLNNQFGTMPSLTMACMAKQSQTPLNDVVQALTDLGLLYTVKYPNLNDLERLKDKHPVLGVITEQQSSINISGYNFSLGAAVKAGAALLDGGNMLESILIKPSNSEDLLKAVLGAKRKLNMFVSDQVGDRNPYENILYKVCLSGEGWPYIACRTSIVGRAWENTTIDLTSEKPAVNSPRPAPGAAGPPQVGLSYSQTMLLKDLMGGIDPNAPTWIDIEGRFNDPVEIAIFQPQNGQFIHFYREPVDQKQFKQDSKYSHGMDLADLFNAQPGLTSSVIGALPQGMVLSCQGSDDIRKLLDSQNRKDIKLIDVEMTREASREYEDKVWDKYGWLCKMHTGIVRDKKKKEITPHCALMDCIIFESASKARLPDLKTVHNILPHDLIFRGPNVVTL

| Structure (SMILES) | Potency [1] | Potency [2] | Potency [3] | Potency [4] | activity change, negative = inhibition [1] | activity change, negative = reduced viability [2] | activity change, negative = lower viability [3] | activity change, negative = inhibition [4] |
| --- | --- | --- | --- | --- | --- | --- | --- | --- |
| CC(C)NC(=O)NCCCCCCS(C)=O (stereo not given) | inactive | inactive | inactive | inactive | – | – | – | – |
| CCCC(C)C(O)CC (stereo not given) | inactive | inactive | inactive | inactive | – | – | – | – |
| COc1ccc(C2OCC3(O)C(c4ccc(OC)c(OC)c4)OCC23)cc1OC (stereo not given) | inactive | inactive | inactive | inactive | – | – | – | – |
| Cc1c(O[C@@H]2O[C@H](CO)[C@@H](O)[C@H](O)[C@H]2O)c(CO)c(O[C@@H]2O[C@H](CO)[C@@H](O)[C@H](O)[C@H]2O)c2c1O[C@@H](c1ccccc1)C[C@@H]2O | inactive | inactive | inactive | inactive | – | – | – | – |
| C/C=C/C=C/CO | inactive | inactive | inactive | inactive | – | – | – | – |
| CC1=CC2OC3CC4OC(=O)C=CC=CC(=O)OCCC(C)C(O)C(=O)OCC2(CC1)C4(C)C31CO1 (stereo not given) | inactive | inactive | inactive | inactive | – | – | – | – |
| C#C[C@]1(O)CC[C@@H]2[C@@H]3CCC4=CC(=O)CC[C@@H]4[C@H]3CC[C@@]21CC | inactive | inactive | inactive | inactive | – | – | – | – |
| CC1=CC2OC3CC4OC(=O)C=CC=CC(C(C)O)OCC(O)C5(C)OC5C(=O)OCC2(CC1O)C4(C)C31CO1 (stereo not given) | inactive | inactive | inactive | inactive | – | – | – | – |
| NCCCCCN | inactive | inactive | inactive | inactive | – | – | – | – |
| CC(C)=CCOc1c2ccoc2c(OCC=C(C)C)c2oc(=O)ccc12 | inactive | inactive | inactive | inactive | – | – | – | – |
| CC(C)C[C@H](NC(=O)c1cc2ccccc2s1)C(=O)N1CCN(C(=O)[C@H](CO)NS(=O)(=O)c2ccc(Cl)cc2Cl)CC1 | inactive | inactive | inactive | inactive | – | – | – | – |
| Cc1cccc2c3c(ccc12)C1=C(C(=O)C3=O)[C@@H](C)CO1 | inactive | inactive | inactive | inactive | – | – | – | – |
| CCCCCc1c2c(cc(O)c1C(=O)O)OC(=O)c1cc(C(=O)CCCC)c(OC)cc1O2 | inactive | inactive | inactive | inactive | – | – | – | – |
| CCn1c(-c2nonc2N)nc2cncc(CNC3CCNCC3)c21 | 24.3 µM (active) | 17.2 µM (active) | 24.3 µM (active) | 38.5 µM (active) | – | – | – | – |
| CCCCCCOC(=O)CCC | inactive | inactive | inactive | inactive | – | – | – | – |
| C=C1C[C@H](O[C@@H]2O[C@H](CO)[C@@H](O)[C@H](O)[C@H]2O)[C@@H]2[C@H](OC(=O)[C@H]2C)[C@H]2[C@H](C)[C@@H](O)C[C@@H]12 | inactive | inactive | inactive | inactive | – | – | – | – |
| CC1=CC(=O)O[C@@H]1[C@@]1(C)C[C@H]2OC(=O)C[C@H]3[C@@H](C)C(=O)C(O)=C1[C@@]23CO | inactive | inactive | inactive | inactive | – | – | – | – |
| COC1C(O)C(O)C(O)C(O)C1O (stereo not given) | inactive | inactive | inactive | inactive | – | – | – | – |
| C=CC(C)(CCC=C(C)C)OC=O (stereo not given) | inactive | inactive | inactive | inactive | – | – | – | – |
| CC(=O)O[C@H]1C[C@@H]2CC[C@H]3[C@H]4C[C@H]([N+]5(C)CCCCC5)[C@@H](OC(C)=O)[C@@]4(C)CC[C@@H]3[C@@]2(C)C[C@H]1N1CCCCC1 | inactive | inactive | inactive | inactive | – | – | – | – |

| Structure (SMILES) | Potency [1] | Potency [2] | Potency [3] | Potency [4] | activity change, negative = inhibition [1] | activity change, negative = reduced viability [2] | activity change, negative = lower viability [3] | activity change, negative = inhibition [4] |
| --- | --- | --- | --- | --- | --- | --- | --- | --- |
| COc1c2ccoc2c(OC[C@@H](O)C(C)(C)O)c2oc(=O)ccc12 | inactive | inactive | inactive | inactive | – | – | – | – |
| Nc1ncnc2c1ncn2[C@H]1O[C@H](CO)[C@@H](O)[C@@H]1O | inactive | inactive | inactive | inactive | – | – | – | – |
| CCN1C[C@]2(COC)CC[C@H](O)[C@@]34C5C[C@@H]6[C@@H](OC)C[C@@](O)(C5[C@H]6O)[C@](O)([C@@H](OC)C23)[C@@H]14 (stereo not given in full) | inactive | inactive | inactive | inactive | – | – | – | – |
| COc1cc(C)c(C(=O)Oc2cc(C)c(C(=O)O)c(O)c2C)c(OC)c1C | inactive | inactive | inactive | inactive | – | – | – | – |
| C=CC(C)=CCC=C(C)C | inactive | inactive | inactive | inactive | – | – | – | – |
| CCCCCCCCCCCC(=O)OCC | inactive | inactive | inactive | inactive | – | – | – | – |
| N#CC(=C1Nc2ccccc2S1)c1ccnc(OCc2ccc(CN3CCOCC3)cc2)n1 | 7.69 µM (active) | 4.32 µM (active) | 1.93 µM (active) | 1.72 µM (active) | – | – | – | – |
| CC1CCC[C@H](O)CCCCCc2cc(O)cc(O)c2C(=O)O1 (stereo not given in full) | inactive | inactive | inactive | inactive | – | – | – | – |
| C=C1C[C@]23CC[C@H]4C(CO)(CO)C[C@@H](O)C[C@@]4(C)[C@@H]2CC[C@H]1C3 | inactive | inactive | inactive | inactive | – | – | – | – |
| CC(C)c1noc(N2CCC(COc3ccc(-c4ccc(S(C)(=O)=O)cc4)nc3)CC2)n1 | inactive | inactive | inactive | inactive | – | – | – | – |
| C=CC(C)(CCC=C(C)C)OC(=O)C(C)C (stereo not given) | inactive | inactive | inactive | inactive | – | – | – | – |
| COc1c2c(cc3oc(C)cc(=O)c13)OC(C(C)(C)OC1OC(CO)C(O)C(O)C1O)C2 (stereo not given) | inactive | inactive | inactive | inactive | – | – | – | – |
| C/C(=C\COc1c2ccoc2cc2oc(=O)ccc12)CCC(O)C(C)(C)O (stereo not given) | inactive | inactive | inactive | inactive | – | – | – | – |
| O=c1cc(-c2ccccc2)c2c(O)cc(O)cc2o1 | inactive | inactive | inactive | inactive | – | – | – | – |
| C/C=C(/C)C(=O)O[C@H]1[C@@H](O)c2c(ccc3ccc(=O)oc23)OC1(C)C | inactive | inactive | inactive | inactive | – | – | – | – |
| Cc1cnc(C)c(C)n1 | inactive | inactive | inactive | inactive | – | – | – | – |
| CC(C)=CCCC(C)CC(=O)O (stereo not given) | inactive | inactive | inactive | inactive | – | – | – | – |
| O=C(CO)c1c[nH]c2ccccc12 | inactive | inactive | inactive | inactive | – | – | – | – |
| CC(C)(OC1OC(CO)C(O)C(O)C1O)[C@H]1Oc2ccc3ccc(=O)oc3c2[C@H]1O (stereo not given in full) | inactive | inactive | inactive | inactive | – | – | – | – |
| NC[C@@H]1O[C@@H](O[C@H]2[C@@H](O)[C@H](O[C@@H]3[C@@H](O)[C@@H](N)C[C@H](N)[C@H]3O[C@H]3O[C@H](CN)[C@@H](O)[C@@H](O)[C@H]3N)O[C@H]2CO)[C@H](N)[C@@H](O)[C@@H]1O | inactive | inactive | inactive | inactive | – | – | – | – |

| Structure (SMILES) | Potency [1] | Potency [2] | Potency [3] | Potency [4] | activity change, negative = inhibition [1] | activity change, negative = reduced viability [2] | activity change, negative = lower viability [3] | activity change, negative = inhibition [4] |
| --- | --- | --- | --- | --- | --- | --- | --- | --- |
| CCCCCCCCCO | inactive | inactive | inactive | inactive | – | – | – | – |
| COc1cc(C(=O)O)ccc1O | inactive | inactive | inactive | inactive | – | – | – | – |
| COC(=O)c1ccc2c(c1O)C(=O)c1ccccc1C2=O | inactive | inactive | inactive | inactive | – | – | – | – |
| O=C(O)c1cccc(Br)c1 | inactive | inactive | inactive | inactive | – | – | – | – |
| COC(=O)/C=C/c1ccccc1 | inactive | inactive | inactive | inactive | – | – | – | – |
| CCCCCCCCCCCC(C)=O | inactive | inactive | inactive | inactive | – | – | – | – |
| Nc1nc(Cl)nc2c1ncn2[C@@H]1O[C@H](CO)[C@@H](O)[C@H]1F | inactive | 2.17 µM (active) | 0.243 µM (active) | inactive | – | – | – | – |
| COc1c(C(O)CC(C)C)ccc2c1C(=O)OCc1cc(C)cc(O)c1O2 (stereo not given) | inactive | inactive | inactive | inactive | – | – | – | – |
| C/C=C(\C)C(=O)O[C@@H]([C@H](O)c1cc2ccc(=O)oc2cc1OC)C(C)(C)O | inactive | inactive | inactive | inactive | – | – | – | – |
| O=C(CCc1ccc(O)cc1)c1c(O)cc(O)cc1O[C@@H]1O[C@H](CO)[C@H](O)[C@H](O)[C@H]1O | inactive | inactive | inactive | inactive | – | – | – | – |
| NCCC(=O)O | inactive | inactive | inactive | inactive | – | – | – | – |
| COc1cc(CCC(C)=O)ccc1O | inactive | inactive | inactive | inactive | – | – | – | – |
| COC(=O)c1ccccc1-n1c(C)nc2ccccc2c1=O | inactive | inactive | inactive | inactive | – | – | – | – |
| Cc1cc(O)c2c(c1O)C(=O)C(O)=C(O)C2=O | inactive | inactive | inactive | inactive | – | – | – | – |
| CCCCCCC[C@@H](C/C=C/CCC(=O)O)OC | inactive | inactive | inactive | inactive | – | – | – | – |
| C=CCNC1=C2C[C@@H](C)C[C@H](OC)[C@@H](O)[C@@H](C)C=C(C)[C@H](OC(N)=O)[C@@H](OC)C=CC=C(C)C(=O)NC(=CC1=O)C2=O | 8.63 µM (active) | 6.85 µM (active) | 15.3 µM (active) | 4.32 µM (active) | – | – | – | – |
| O=C(/C=C/c1ccc(O)cc1)OC[C@H]1O[C@@H](Oc2c(-c3ccc(O)cc3)oc3cc(O)cc(O)c3c2=O)[C@H](O)[C@@H](O)[C@@H]1O | inactive | inactive | inactive | inactive | – | – | – | – |
| O=c1cc(-c2ccc(O)cc2)oc2cc(OC3OC(CO)C(O)C(O)C3O)c(C3OC(CO)C(O)C(O)C3O)c(O)c12 (stereo not given) | inactive | inactive | inactive | inactive | – | – | – | – |
| CCCCC/C=C\C/C=C\C[C@H](O)/C=C/C=C\CCCC(=O)O | – | – | – | – | 6.73% [at 0.757 µM] | 15% [at 0.757 µM] | 7.12% [at 0.757 µM] | 11.5% [at 0.757 µM] |
| CCC/C=C/CO | inactive | inactive | inactive | inactive | – | – | – | – |
